Sampled rows, rich in hits. Any-hit rate of the full collection: about 3.8%.
Mdm2 MdmX PPI: inhibitors of human Mdm2-MdmX association, primary screen, cell-based, luminescence, split luciferase, SaOS-2, uHTS. AID 485346, 2010. Protein Mdm4 (Homo sapiens) + E3 ubiquitin-protein ligase Mdm2 (Homo sapiens), …. SaOS-2 split-luciferase Mdm2/MdmX complementation. 330,000 compounds, 3% hits. inhibition, % at 8 µM;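 active means inhibition of at least 50% at 8 µM in the primary screen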
Target sequence (O15151 whole entry, looked up): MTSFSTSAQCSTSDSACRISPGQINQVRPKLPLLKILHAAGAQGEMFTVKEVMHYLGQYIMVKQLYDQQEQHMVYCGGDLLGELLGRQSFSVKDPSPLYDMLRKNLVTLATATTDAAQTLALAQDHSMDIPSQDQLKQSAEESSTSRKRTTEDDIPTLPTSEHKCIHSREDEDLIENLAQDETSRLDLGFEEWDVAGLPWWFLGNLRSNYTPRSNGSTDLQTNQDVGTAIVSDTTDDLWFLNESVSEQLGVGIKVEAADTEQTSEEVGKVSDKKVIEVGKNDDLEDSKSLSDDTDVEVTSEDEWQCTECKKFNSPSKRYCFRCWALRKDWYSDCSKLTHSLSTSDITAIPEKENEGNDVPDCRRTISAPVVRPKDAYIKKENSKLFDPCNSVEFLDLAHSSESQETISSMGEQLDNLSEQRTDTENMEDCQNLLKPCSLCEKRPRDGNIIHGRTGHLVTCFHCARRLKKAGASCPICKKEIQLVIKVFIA
Target sequence (Q00987 whole entry, looked up): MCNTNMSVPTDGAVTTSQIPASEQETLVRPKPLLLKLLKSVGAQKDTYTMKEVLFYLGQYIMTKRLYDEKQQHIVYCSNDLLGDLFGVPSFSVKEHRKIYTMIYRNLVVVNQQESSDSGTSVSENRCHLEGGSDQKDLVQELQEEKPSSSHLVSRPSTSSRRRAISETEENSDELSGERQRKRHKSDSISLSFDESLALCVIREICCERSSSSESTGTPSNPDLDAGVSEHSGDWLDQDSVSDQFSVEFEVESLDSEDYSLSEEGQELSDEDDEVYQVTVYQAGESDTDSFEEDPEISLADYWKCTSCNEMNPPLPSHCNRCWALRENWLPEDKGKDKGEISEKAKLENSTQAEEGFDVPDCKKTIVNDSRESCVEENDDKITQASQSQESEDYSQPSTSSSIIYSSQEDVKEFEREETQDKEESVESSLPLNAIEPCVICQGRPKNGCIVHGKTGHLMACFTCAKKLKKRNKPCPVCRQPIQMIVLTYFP
Jurkat NFkB inh: inhibitors of induced NF-kB luciferase reporter, primary screen, TCR NF-kB activation inhibitor project, cell-based, luminescence, uHTS; inhibition, % at 4 µM; AID 435003, 2010; 330,000 compounds, 0.53% hits; Jurkat, PMA/ionomycin-induced NF-kB luciferase reporter; in the data active means inhibition above about 50%
697 NFkB inh: inhibitors of PMA/ionomycin-induced NF-kB reporter, 697 cells, primary screen, B-cell NF-kB inhibitor project, cell-based, luminescence, uHTS; AID 435022, 2010; 330,000 compounds, 0.33% hits; inhibition, % at 4 µM; 697 B-cell NF-kB luciferase reporter, 16 h; in the data active means inhibition above about 35%
NTR1 ag: agonists of human NTR1, primary screen, imaging, U2OS cells, beta-arrestin-GFP, high content. Neurotensin receptor type 1 (Homo sapiens), P30989. NTR1-U2OS beta-arrestin-GFP spot imaging, agonist mode. activation, % at 20 µM. 330,000 compounds, 0.17% hits;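 active means activation at or above 40% of the spot to cytoplasm intensity ratio, with at least 20 cells analyzed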;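 further: 0% = DMSO without peptide and 100% = 100 nM NTR1 peptide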
Beta cell apopt: inhibitors of cytokine-induced beta cell apoptosis, primary screen, luminescence | INS-1E cytokine-induced death, ATP luminescence, 48 h; percent of positive-control rescue, neutral wells zero | protection from apoptosis, % (no concentration beside the values) | 300,000 compounds, 0.8% hits | AID 435005, 2010;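 active means Every replicate reaches about 75%, or at least half do and their mean reaches it too, limit read from the data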;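 further: 0% = cytokine-treated negative control wells and 100% = positive control rescue; higher means more ATP so stronger rescue from cytokine killing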
Bfl-1 A1 inh: caspase 3/7 activation in MEF A1-2A-BIM cells, primary screen, A1 inhibitor project, cell-based, luminescence, HTS | Caspase-Glo 3/7 luminescence, 3 h; percent of clofoctol response, vehicle zero | caspase activation, % (no concentration beside the values) | 330,000 compounds, 0.066% hits | AID 2462, 2010;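 active means over half of replicate activation scores above 10%, or exactly half above 10 with the replicate mean above 10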
Jurkat NFkB conf: PMA/ionomycin-induced NF-kB reporter inhibitors, Jurkat retest, confirmation, T-cell NF-kB inhibitor project, cell-based, luminescence, single concentration. AID 435020, 2010. inhibition, % at 4 µM. shares compounds with Jurkat NFkB inh. 2,700 compounds, 27% hits. Jurkat NF-kB luciferase, 16 h;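 active means inhibition reaching about 45% at 4 µM in either replicate, limit read from the data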;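 further: plate controls were PMA/ionomycin stimulated DMSO wells for no effect and unstimulated DMSO wells for full effect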
697 NFkB conf: PMA/ionomycin-induced NF-kB reporter inhibitors, 697 retest, confirmation, B-cell NF-kB inhibitor project, cell-based, luminescence, single concentration. shares compounds with 697 NFkB inh. inhibition, % at 4 µM. 2,000 compounds, 35% hits. 697 B-cell NF-kB luciferase, 16 h; in the data active means inhibition mostly above about 28%, no sharp cut-off; inactive means mostly below about 22%
Mdm2 MdmX conf: Mdm2-MdmX complex disruptors, retested hits, confirmation, luminescence, single concentration. AID 489028, 2010. inhibition, % at 8 µM. shares compounds with Mdm2 MdmX PPI. 10,000 compounds, 55% hits. Mdm2-MdmX binding, luminescent assay; in the data active means inhibition above about 40%
FLuc counter: full-length luciferase signal inhibition, confirmation, counter-screen for Mdm2/MdmX interaction inhibitor project, cell-based, single concentration, SaOS-2 | 6,200 compounds, 77% hits | shares compounds with Mdm2 MdmX PPI | SaOS-2 full-length luciferase counterscreen, luminescence | inhibition, % at 8 µM;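 active means mean inhibition at 8 µM reaching about 37%, which flags the compound as non-specific, limit read from the data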;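 further: p53-null SaOS-2 cells with luciferase driven by a doxycycline-inducible promoter; compound on cells about two nights before reading with doxycycline added after day one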
An asterisk follows results filed as active; i = inactive; ? = inconclusive; . = no result shown.

SMILES | Mdm2 MdmX PPI | Jurkat NFkB inh | 697 NFkB inh | NTR1 ag | Beta cell apopt | Bfl-1 A1 inh | Jurkat NFkB conf | Mdm2 MdmX conf | FLuc counter | others
CN(C)C(=O)O/N=C(\N)COc1ccc(C(C)(C)C)cc1 | 98* | 60* | -68 | 0 | 7 | -1 | -13 | 96* | 57*
CCOC(=O)C(=O)NC1CCSC1=O (stereo not given) | -17 | 4 | 8 | -1 | -6 | 1 | . | . | .
Cc1ccc(-n2c(O)c(/C=N/N3CCCCC3c3cccnc3)c(=O)[nH]c2=S)cc1 (stereo not given) | 15 | -4 | 2 | -1 | 8 | 1 | . | . | .
COC(=O)C1=C(c2ccc(F)cc2F)C[C@@H]2CC[C@H]1N2C(=O)NCC1CC1 | 20 | 8 | 7 | -1 | -4 | -1 | . | . | .
COc1ccccc1C1C([N+](=O)[O-])=C(N)Oc2c1c(=O)oc1ccccc21 (stereo not given) | -7 | -6 | -1 | 1 | -1 | 0 | . | . | .
CC(C)c1oc(=O)cc2c1[C@@H](O)[C@H]1OC(=O)[C@@]3(C)C[C@@H](O)[C@@H](O)[C@@]2(C)C13 (stereo not given in full) | 81* | 90* | -265 | 7 | 12 | 0 | 90* | 58* | 30 | 697 NFkB conf=-99
C=C1C(=O)O[C@@H]2C[C@@H](C)[C@@H]3C4OC4C(=O)[C@@]3(C)[C@@H](O)[C@H]12 (stereo not given in full) | 101* | 58* | i | 14 | 104* | 0 | 23 | 100* | 5 | 697 NFkB conf=-448
CC(=O)O[C@@]12CO[C@@H]1C[C@H](O)[C@@]1(C)C(=O)[C@H](O)C3=C(C)[C@@H](OC(=O)[C@H](O)[C@@H](NC(=O)c4ccccc4)c4ccccc4)C[C@@](O)([C@@H](OC(=O)c4ccccc4)C12)C3(C)C (stereo not given in full) | 54* | 68* | -30 | -2 | 11 | 0 | 64* | 63* | 50*
CC(=O)O[C@H]1[C@H]2O[C@]23[C@@H]2CC[C@]4(O)C[C@@H](O)CC[C@]4(C)C2CC[C@]3(C)[C@H]1c1ccc(=O)oc1 (stereo not given in full) | 85* | 96* | 71* | 0 | 0 | 0 | 91* | 64* | 48* | 697 NFkB conf=85*
C=C[C@H]1CN2CC[C@H]1C[C@@H]2[C@@H](O)c1ccnc2ccccc12 | 3 | 4 | -10 | 0 | -3 | 0 | . | . | .
Cc1cc(OCC(=O)N2CCC(C(N)=O)CC2)c2c3c(c(=O)oc2c1)CCCC3 | 6 | -8 | 42* | 1 | -1 | 0 | . | . | . | 697 NFkB conf=30*
CC(C)c1oc(=O)cc2c1[C@@H](O)[C@H]1OC(=O)[C@@]3(C)CC[C@@H](O)[C@@]2(C)C13 (stereo not given in full) | 63* | 72* | -19 | 4 | -11 | 1 | 60* | 61* | 65*
O=[N+]([O-])c1cc(-n2cnnn2)c(O)c([N+](=O)[O-])c1 | -30 | 0 | 1 | 1 | 4 | -1 | . | . | .
C[C@]12CC[C@H](O)C[C@H]1CC[C@@H]1[C@@H]2CC[C@]2(C)[C@@H](C3=CC(=O)OC3)CC[C@]12O | 75* | 101* | 9 | 0 | -3 | ? | 91* | 73* | 53*

Compound activity from PubChem BioAssay.
